# Test results taken from PubChem BioAssay (EPA / NIEHS).
# Records with an inconclusive call do not appear. The source made the active and inactive calls. How the source made its calls: active means hit-call score of the fitted dose curve at least 0.9, where 1 is the maximum; inconclusive means response in the unintended direction; inactive means score below 0.9.
# Test: Tanguay_ZF_120hpf_SNOU_legacy: (Legacy) Oregon State University Tanguay Lab 120 Hour Post-fertilization zebrafish Assay for Snout Malformation (AID 2283637)
# Protocol: Tanguay_ZF_120hpf_legacy is a whole embryo, multiplexed endpoint assay using zebrafish larvae exposed for 120 hours post fertilization on a 96-well plate.Tanguay_ZF_120hpf_SNOU_legacy is one of one assay component(s) measured or calculated from the Tanguay_ZF_120hpf_legacy assay. It is designed to make measurements of zebrafish development as detected with brightfield microscopy of developing zebrafish embryos.Data from the assay component Tanguay_ZF_120hpf_SNOU_legacy was analyzed into 1 assay endpoints. This assay endpoint, Tanguay_ZF_120hpf_SNOU_legacy, was analyzed in the positive analysis fitting direction relative to DMSO as the negative control and baseline of activity. Using a type of morphology reporter, gain-of-signal activity can be used to understand changes in developmentals as they relate to the whole embryo. To generalize the intended target to other relatable targets, this assay endpoint is annotated to the zebrafish development intended target family, where the subfamily is embryonic snout morphogenesis.
# Zebrafish husbandry: Tropical 5D wild-type adult zebrafish were housed in at an approximate density of 1000 per 100 gallon tank at the Sinnhuber Aquatic Research Laboratory, Oregon State University, Corvallis, OR. Each tank was kept at standard laboratory conditions of 28C on a 14-h light/10-h dark photoperiod in fish water consisting of reverse osmosis water supplemented with a commercially available salt (Instant Ocean). Spawning funnels were placed into the tanks the night prior, and embryos were collected and staged. To increase bioavailability, the chorion was enzymatically removed using pronase (63.6mg/ml, >/= 3.5U/mg, Sigma-Aldrich: P5147) at 4 hours post fertilization (hpf) using a custom automated dechorionator.Chemical exposures: Six hpf dechorionated embryos were placed 1 embryo per well in a 96-well plate prefilled with 90 ul of EM using automated embryo placement systems (AEPS). Ten microliters of each row of dilution plate 2 was added to 2 exposure plates. The final DMSO concentration used was 0.64% (vol/vol). Thirty-two embryos were also exposed to 5uM trimethyltin chloride (positive control). Plates were sealed to prevent evaporation and foil covered to reduce light exposure and kept in a 28C incubator. Embryos were statically exposed until 120 hpf. At 24 hpf, embryos were assessed for photomotor response using a custom photomotor response analysis tool (PRAT) and for developmental toxicity endpoints (MO24: mortality at 24 hpf, DP: developmental progression, SM: spontaneous movement, and NC: notochord distortion). At 120 hpf, locomotor activity was measured using Viewpoint Zebralab and assessed for 18 endpoints. Zebrafish acquisition and analysis program (ZAAP), a custom program designed to inventory, acquire, and manage zebrafish data, was used to collect developmental endpoints as either present or absent (i.e., binary responses were recorded). If mortality occurred for an embryo (at either 24 or 120 hpf), the non-mortality endpoints were not measured.
SMILES,outcome,AC50
Cc1[nH]nc2c1N=C(c1ccccc1Cl)c1cc([N+](=O)[O-])ccc1N2,inactive,
CCCCCCCCCCCCCCC,inactive,
CCCCC=O,,44.9 µM (active)
CS(=O)(=O)c1ccc([C@@H](CC2CCCC2)C(=O)Nc2cnccn2)cc1Cl,inactive,
CCC(C)c1ccccc1O (stereo unspecified),inactive,
O=C(c1ccccc1)c1ccccc1,inactive,
CN(C)CCOC(c1ccccc1)c1ccccc1,inactive,
O=C(CCCN1CCC(O)(c2ccc(Cl)cc2)CC1)c1ccc(F)cc1,,2.46 µM (active)
O=C1NS(=O)(=O)c2ccccc21,inactive,
CCCCCCCCCCCCOS(=O)(=O)O,inactive,
CCCCC(CC)C(=O)O (stereo unspecified),inactive,
OCC(CO)(CBr)CBr,inactive,
CC(=O)Nc1ccc(O)cc1,inactive,
N=C(N)c1ccc(OCCCCCOc2ccc(C(=N)N)cc2)cc1,inactive,
CN(Cc1cnc2nc(N)nc(N)c2n1)c1ccc(C(=O)N[C@@H](CCC(=O)O)C(=O)O)cc1,inactive,
CCCCc1oc2ccccc2c1C(=O)c1cc(I)c(OCCN(CC)CC)c(I)c1,inactive,
